Measured values reported in PMC5540273 (PLoS ONE, 2017).
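Further: KINOMEscan kinase panel screen.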

Each molecule was assayed on RET. Settings: concentration: 1 μM, replicates: in singlicate; n = 1.
COc1cccc(C(=O)Nc2cccc(Oc3ccc4nc(NC(=O)C5CC5)cn4n3)c2)c1 was tested, and the “%Inh” value was 100%.
For CN(C)Cc1ccc(-c2ccc3c(Nc4ccc(Oc5ccccn5)cc4)ccnc3c2)o1 [GW567148], the “%Inh” value was 1%.
In the case of Nc1ncc(-c2cccnc2)c2scc(-c3ccc4c(c3)CCN4C(=O)Cc3ccccc3)c12 [GSK683281], the “%Inh” value is reported as 21%.
For COc1ccc(Nc2nccc(NCCNC(=O)c3cc4ccccc4s3)n2)cc1 [GSK1379896], the “%Inh” value was 25%.
O=C(Nc1n[nH]c2nc(-c3ccc(O)cc3)ccc12)C1CC1 [SB-710363] was tested, and the “%Inh” value was 0%.
O=C(Nc1cccc(-c2nn3ccccc3c2-c2ccnc(Nc3cccc(F)c3)n2)c1)c1c(F)ccc(F)c1Cl [GSK357952] was tested, and the “%Inh” value was 84%.
For CN1CCN(Cc2cccc(-c3ccc4c(Nc5ccc(Oc6ccccc6)cc5)ccnc4c3)c2)CC1 [GW578342], the “%Inh” value was 48%.
For COc1cc(Nc2nccc(N3CCC(NC(=O)Nc4cccc(C(C)=O)c4)C3)n2)cc(OC)c1OC (stereo not drawn) [GSK1379753], the “%Inh” value was 0%.
For c1ccc(Oc2ccc(Nc3ccnc4cc(-c5ccc(CNCCN6CCOCC6)o5)ccc34)cc2)nc1 [GW567145], the “%Inh” value was 5%.
With CC(C)c1nc(-c2cccc(NS(=O)(=O)c3c(F)cccc3F)c2F)c(-c2ccnc(Nc3ccc(N4CCOCC4)nc3)n2)s1 [GSK2008607] the “%Inh” value was 99.7%.
For C[C@@H](Oc1cc(-n2cnc3cc(-c4ccnc(NCCS(C)(=O)=O)c4)ccc32)sc1C(N)=O)c1ccccc1Cl [GSK907232], the “%Inh” value was 51%.
With Cn1cc(-c2[nH]c3cc(NC(=O)[C@H](N)C4CCCCC4)cc4c3c2C=NNC4=O)cn1 the “%Inh” value was 100%.
CCS(=O)(=O)c1ccc(OC)c(Nc2nccc(-c3c(-c4cccc(NC(=O)c5c(F)cccc5F)c4)nn4ncccc34)n2)c1 [GSK326180] was tested, and the “%Inh” value was 20%.
For Cl.NC(=O)c1cccc(Nc2nccc(Nc3ccc(Oc4c(Cl)cccc4Cl)c(Cl)c3)n2)c1 [GW659009], the “%Inh” value was 0%.
In the case of Nc1ncc(-c2ccc3nccc(-c4ccncc4)c3c2)cc1S(=O)(=O)N1CCOCC1 [GSK1627798], the “%Inh” value is reported as 0%.
For Cn1cc(-c2ccc3c(c2)CCN3C(=O)Cc2cccc(Cl)c2)c2c(N)ncnc21 [GSK2606590], the “%Inh” value was 27%.
With CC(C)(C)c1ccc2nccc(Nc3cccc(O)c3)c2c1 [GW856795] the “%Inh” value was 94.7%.
With CC(=O)Nc1nc2cnc(Nc3cc(NC(=O)c4cccc(C5(C#N)CC5)c4Cl)ccc3C)nc2s1 the “%Inh” value was 99.6%.
For COc1cc(Nc2nccc(N3CCC(NC(=O)c4cc5ccccc5s4)C3)n2)cc(OC)c1OC (stereo not drawn) [GSK1379760], the “%Inh” value was 21%.
Cc1occc1-c1ncc(OC[C@@H](N)Cc2c[nH]c3ccccc23)cc1-c1ccc2[nH]nc(C)c2c1.O=C(O)C(F)(F)F [GSK682037] was tested, and the “%Inh” value was 84%.
With C[C@@H]1CC[C@@H](C(=O)Nc2ccccc2)CN1c1cc(-c2ccc3c(N)n[nH]c3c2)nc(N)n1 [GSK2286062] the “%Inh” value was 6%.
In the case of CCn1c(-c2nonc2N)nc2c(C#CC(C)(C)O)ncc(OCCCCN)c21.O=C(O)C(F)(F)F.O=C(O)C(F)(F)F [GSK507274], the “%Inh” value is reported as 1%.
For O=c1[nH]cc(-c2ccc(N3CCOCC3)cc2)c2sc(-c3cn[nH]c3)cc12 [GSK2276055], the “%Inh” value was 3%.
In the case of COc1cccc(C2=C(Nc3ccc(Cl)c(C(=O)O)c3)C(=O)NC2=O)c1 [SB-390769], the “%Inh” value is reported as 11%.
